Screening results deposited in PubChem BioAssay by National Center for Advancing Translational Sciences (NCATS).
The list is not random: actives were taken first. Their share in the collection is about 11%.
ALDH1A1 inh = qHTS Assay for Inhibitors of Aldehyde Dehydrogenase 1 (ALDH1A1); Purified ALDH1A1, NADH fluorescence, propionaldehyde substrate; AID 1030, 2008; actives 7.3% (n = 220,000); Potency, µM (top dose mostly 75.3 µM), actives largely listed as inhibitors
Target sequence (P00352 whole entry, looked up): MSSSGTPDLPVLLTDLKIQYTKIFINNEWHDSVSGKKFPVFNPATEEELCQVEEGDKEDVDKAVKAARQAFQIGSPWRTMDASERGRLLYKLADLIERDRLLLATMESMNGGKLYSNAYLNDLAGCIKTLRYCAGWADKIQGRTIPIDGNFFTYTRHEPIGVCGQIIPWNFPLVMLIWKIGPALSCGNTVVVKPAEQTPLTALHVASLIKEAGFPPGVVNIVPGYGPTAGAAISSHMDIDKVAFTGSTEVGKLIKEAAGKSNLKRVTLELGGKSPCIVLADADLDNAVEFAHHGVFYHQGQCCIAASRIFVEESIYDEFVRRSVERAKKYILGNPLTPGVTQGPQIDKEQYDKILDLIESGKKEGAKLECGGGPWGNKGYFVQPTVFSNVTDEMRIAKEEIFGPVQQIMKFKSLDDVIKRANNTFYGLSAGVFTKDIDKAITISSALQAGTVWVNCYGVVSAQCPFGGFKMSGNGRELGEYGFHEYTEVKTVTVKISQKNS
PNC inhibitor = High Content Assay for Compounds that inhibit the Assembly of the Perinucleolar Compartment; actives 3.1% (n = 140,000); activity change (PNC), negative = inhibition, % at 10 µM; PC3M PTB-GFP, PNC prevalence imaging, 16 h; hits give low values;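 active means readout at or below -70, meaning at least 70% loss of cells showing the perinucleolar compartment, a nuclear body marking cancer cells; inconclusive means readout between -30 and a set limit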
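Read-out is percentage of cells bearing a perinucleolar compartment, from automated 20x imaging of fixed, Hoechst-stained PC3M PTB-GFP cells. Cells were seeded 4 h, then exposed 16 h to compound (23 nl of library stock) in duplicate plates.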
HTT cytoprotect = qHTS Multiplex Assay to Identify Dual Action Probes in a Cell Model of Huntington: Cytoprotection (ATP) | PC12 HTT-Q103 induced, cytoprotection, ATP luminescence, 40 h | Potency, µM (series often up to 56.4 µM), usual class: activators | actives 0.14% (n = 230,000) | AID 1471, 2008; active means well fitted curve in the direction sought with a large enough effect; inconclusive means small, poorly fitted or top-dose-only effect, or another doubt; inactive means no such curve, though single readings can be large; an effect the other way counts as inactive or inconclusive; further: nearly all actives have a fitted effect of over 45% in size
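Rat PC12, Q103 Htt exon1-GFP fusion, ecdysone promoter; tebufenozide inducer 100 nM final; compound titration; qHTS, 1500 cells/well; ATPlite luminescent read.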
HPGD block = qHTS Assay for Inhibitors of HPGD (15-Hydroxyprostaglandin Dehydrogenase) | 15-hydroxyprostaglandin dehydrogenase [NAD(+)] (Homo sapiens), P15428 | purified HPGD, NADH fluorescence kinetic, PGE2 substrate | Potency, µM, most hits filed as inhibitors | actives 4.3% (n = 150,000)
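NADH formation kinetics: reaction with 30 uM PGE2 and 1 mM NAD+ (final), 20 nM enzyme, Tris-HCl pH 8 with Tween 20, after 15 min compound preincubation at room temperature. Fluorescence change, last versus first of five reads.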
RGS12 GoLoco inh = qHTS Assay for Inhibitors of RGS12 GoLoco Motif Activity (Red Fluorophore); Guanine nucleotide-binding protein G(i) subunit alpha-1 (Homo sapiens), P63096; Gai1:RGS12 GoLoco peptide FP, rhodamine, 10 min; Potency, µM (highest dose often 61.6 µM), usual class: inhibitors; actives 0.44% (n = 230,000); AID 880, 2007; active means well fitted inhibition curve with a large enough effect, not every such curve was filed as active; inactive means no such curve, though single readings can be large or run the other way; further: nearly all actives have a fitted effect of over 30% in size
HttQ103 aggreg = qHTS Multiplex Assay to Identify Dual Action Probes in a Cell Model of Huntington: Aggregate Formation (GFP); PC12 HttQ103-GFP aggregates, Acumen cytometry, 40 h; Potency, µM (doses to about 46.1 µM), usual class: inhibitors; actives 1.1% (n = 220,000); AID 1688, 2009; active means well fitted curve in the direction sought with a large enough effect; inconclusive means small, poorly fitted or top-dose-only effect, or another doubt; inactive means no such curve, though single readings can be large; an effect the other way counts as inactive or inconclusive; further: nearly all actives have a fitted effect of over 60% in size
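Multiplexed with ATP-based cell death, this channel scores GFP aggregates in PC12 cells expressing inducible HTTex1-Q103-GFP. Induction used 100 nM tebufenozide; compounds were tested in concentration series.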
Of the large screens only hits and unclear results are named; the others gave an inactive call. Unless noted, the call rests on the fitted dose curve; in most records, active means well fitted inhibition curve with a large enough effect (not every such curve was filed as active); inconclusive means small, poorly fitted or top-dose-only effect, or another doubt; inactive means no such curve, though single readings can be large or run the other way.

CCCc1[nH]nc2c1C(c1ccc(OC)cc1OC)C(C#N)=C(N)O2 (stereo not given)	ALDH1A1 inh inconclusive, HttQ103 aggreg inconclusive
CC(C)OC(=O)Nc1ccc2c(c1)N(C(=O)N1CCN(C)CC1)c1ccccc1CC2	none (no result: ALDH1A1 inh, PNC inhibitor, HPGD block)
COc1ccc(-c2nnc(SCC(=O)N3CCCC(C)C3)o2)c(OC)c1 (stereo not given)	ALDH1A1 inh inconclusive, HPGD block 15.8µM
COc1ccc(S(=O)(=O)N(C)CC(=O)Nc2ccc3c(c2)OCO3)cc1	ALDH1A1 inh inconclusive, PNC inhibitor inconclusive
O=C(COc1c(Cl)cc(Cl)cc1Cl)c1ccc(Cl)cc1	none
CCCCNC(=S)N/N=C/c1ccc(OCC(=O)Nc2c(C)cc(C)cc2C)c(OC)c1	PNC inhibitor -82
C/C(=N\NC(=O)c1ccoc1C)c1ccccc1	none (no result: ALDH1A1 inh, PNC inhibitor, HPGD block)
CCOC(=O)/C=C(\C)N1N=C(c2ccccc2)CC1c1ccccc1 (stereo not given)	ALDH1A1 inh 1µM (no result: PNC inhibitor, HPGD block)
Cc1ccc(Sc2ccc(NC(=O)CCl)cc2)cc1C	ALDH1A1 inh 2µM, HPGD block inconclusive
COc1ccc(C(=O)N2CCC3(CCCN(Cc4nccs4)C3)CC2)cc1	none (no result: PNC inhibitor, HttQ103 aggreg)
COc1ccccc1CNC(=O)CSc1ccc(Br)cc1	HPGD block 28µM
COc1cc(/C=C2\CC/C(=C\c3cc(OC)c(O)c(OC)c3)C2=O)cc(OC)c1O	HPGD block inconclusive, HttQ103 aggreg inconclusive
CC(C)OC(=O)c1cc(-c2ccc(C=O)o2)ccc1Cl	ALDH1A1 inh 8.9µM, PNC inhibitor inconclusive
CC(C)(C)c1cnnn1-c1cccc([N+](=O)[O-])c1	none (no result: PNC inhibitor, HPGD block)
O=C(NNC(=O)c1c(F)cccc1F)c1sccc1-n1cccc1	none (no result: PNC inhibitor, HPGD block)
Cc1cc(S(=O)(=O)N2CCN(C(=O)CCC(=O)N3CCOCC3)CC2)ccc1Br	none (no result: ALDH1A1 inh, PNC inhibitor, HPGD block)
CCN(CC)c1ccc(C=Nc2ccc(C#N)cc2)c(O)c1	ALDH1A1 inh 35.5µM, HPGD block 28.2µM
CCOc1c(Cl)cc(/C=N/NC(N)=S)cc1OC	HttQ103 aggreg inconclusive (no result: HTT cytoprotect)
O=C(NC(=S)NCC1CCCO1)c1ccccc1 (stereo not given)	none
CCOC(=O)C1CCN(Cc2nc3ccc([N+](=O)[O-])cc3c(=O)n2-c2ccc(OC)cc2OC)CC1	ALDH1A1 inh 20µM (no result: PNC inhibitor, HPGD block)
CCOC(=O)c1nc2sc(C)c(C)c2c(=O)[nH]1	ALDH1A1 inh inconclusive, HPGD block inconclusive
CCc1cccc(CC)c1NC(=O)CN1C2CCCC1CC(NC(=O)Nc1cccc(OC)c1)C2 (stereo not given)	none (no result: PNC inhibitor, HPGD block)
Cc1cccc(C)c1-n1nnnc1S(=O)(=O)Cc1ccccc1Cl	ALDH1A1 inh inconclusive, PNC inhibitor inconclusive, HttQ103 aggreg inconclusive
O=[N+]([O-])c1ccc(NC(=S)N2CCc3ccccc3C2)cc1	ALDH1A1 inh inconclusive
N[C@H](CO)C(=O)NCC(=O)O	none (no result: PNC inhibitor, HttQ103 aggreg)
O=c1oc(-c2ccc(F)cc2)nc2ccsc12	PNC inhibitor -111
CNC(=O)/C(C#N)=C\c1ccc(CNS(=O)(=O)c2ccc(Cl)cc2)o1	none (no result: PNC inhibitor, HPGD block)
Cc1cc(NC(=O)C(=O)NCCN2CCN(C(=O)c3cccs3)CC2)ccc1Br	PNC inhibitor -100.0, HttQ103 aggreg inconclusive
CC(=O)Nc1c(Br)cc(N2C(=O)CCC2=O)cc1Br	none
CCOC(=O)C1CCN(S(=O)(=O)c2ccc(OCC(=O)OC)cc2)CC1	PNC inhibitor inconclusive
C/C(=N\N1C(=O)c2ccccc2NC1c1ccco1)c1ccccc1O (stereo not given)	HttQ103 aggreg 7.1µM (no result: PNC inhibitor, HPGD block)
O=S1(=O)c2cccc3cccc(c23)N1CCCN1CCN(c2ccc(F)cc2)CC1	none (no result: ALDH1A1 inh, PNC inhibitor, HPGD block, RGS12 GoLoco inh)
C/C(=N\O)C(=O)C(CN1CCCCC1)CN1CCCCC1	ALDH1A1 inh 1.6µM, PNC inhibitor inconclusive, HPGD block inconclusive
